Assay results: PubChem BioAssay (NCATS)
Results filed as inconclusive are left out. Active and inactive are the calls of the source. The call rests on the fitted dose curve; in most records, active means well fitted inhibition curve with a large enough effect; inconclusive means small, poorly fitted or top-dose-only effect; inactive means flat fitted curve, though single readings scatter.

What was measured:
Assay in all cases: qHTS profiling for inhibitors of Plasmodium falciparum proliferation (AID 504749); further: nearly all actives have a fitted effect of over 60% in size
Settings in all cases: P. falciparum in erythrocytes, SYBR Green DNA, 72 h; series mostly up to 28.7 µM
CP265 = system: CP265
How it was run: (§1)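 SYBR Green fluorescence (ex 485 nm, em 535 nm) reports parasite DNA after 72 h compound exposure of infected red cells at 0.3% parasitemia, 2.5% hematocrit; signal normalized to 0.29 uM artemisinin and vehicle wells.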

CP266 = system: CP266
How it was run: as §1

CP268 = system: CP268
How it was run: as §1

CP269 = system: CP269
How it was run: as §1

CP286 = system: CP286
How it was run: as §1

CP291 = system: CP291
How it was run: as §1

CP297 = system: CP297
How it was run: as §1

CP305 = system: CP305
How it was run: as §1

CP315 = system: CP315
How it was run: as §1

CP325 = system: CP325
How it was run: as §1

CP329 = system: CP329
How it was run: as §1

CP335 = system: CP335
How it was run: as §1

DFO2036 = system: DFO2036
How it was run: as §1

DIV14 = system: DIV14
How it was run: as §1

DIV17 = system: DIV17
How it was run: as §1

DIV30 = system: DIV30
How it was run: as §1

Dd2 = system: Dd2
How it was run: as §1

ECU = system: ECU
How it was run: as §1

FAB9 = system: FAB9
How it was run: as §1

GB4 = system: GB4
How it was run: as §1

HB3 = system: HB3
How it was run: as §1

ICS = system: ICS
How it was run: as §1

JCK = system: JCK
How it was run: as §1

N140 = system: N140
How it was run: as §1

P93_24 = system: P93_24
How it was run: as §1

P94_40 = system: P94_40
How it was run: as §1

PAD = system: PAD
How it was run: as §1

PC15 = system: PC15
How it was run: as §1

PC26 = system: PC26
How it was run: as §1

PC49 = system: PC49
How it was run: as §1

SC27B = system: SC27B
How it was run: as §1

TAB109 = system: TAB109
How it was run: as §1

TAB113 = system: TAB113
How it was run: as §1

TAB165 = system: TAB165
How it was run: as §1

W2 = system: W2
How it was run: as §1

Measured: Potency

C[C@H](O)[C@@H]1C(=O)N2C(C(=O)O)=C(SCCN=CN)C[C@@H]12
inactive: all assays above
